Bioassay records deposited in PubChem by National Center for Advancing Translational Sciences (NCATS).
NPR1 antag: antagonists of human natriuretic peptide receptor Npr1 | HEK293 hNpr1 GloSensor cGMP, ANP-stimulated luminescence | P16066 | AID 1347048 | 76,000 compounds, 1.6% hits | Potency, µM (series often up to 46.3 µM), without a hit: top-dose activity change, negative = inhibition, usual class: inhibitors; calls by dose curve; also: nearly all actives have a fitted effect of over 60% in size
Target sequence (P16066 whole entry, looked up): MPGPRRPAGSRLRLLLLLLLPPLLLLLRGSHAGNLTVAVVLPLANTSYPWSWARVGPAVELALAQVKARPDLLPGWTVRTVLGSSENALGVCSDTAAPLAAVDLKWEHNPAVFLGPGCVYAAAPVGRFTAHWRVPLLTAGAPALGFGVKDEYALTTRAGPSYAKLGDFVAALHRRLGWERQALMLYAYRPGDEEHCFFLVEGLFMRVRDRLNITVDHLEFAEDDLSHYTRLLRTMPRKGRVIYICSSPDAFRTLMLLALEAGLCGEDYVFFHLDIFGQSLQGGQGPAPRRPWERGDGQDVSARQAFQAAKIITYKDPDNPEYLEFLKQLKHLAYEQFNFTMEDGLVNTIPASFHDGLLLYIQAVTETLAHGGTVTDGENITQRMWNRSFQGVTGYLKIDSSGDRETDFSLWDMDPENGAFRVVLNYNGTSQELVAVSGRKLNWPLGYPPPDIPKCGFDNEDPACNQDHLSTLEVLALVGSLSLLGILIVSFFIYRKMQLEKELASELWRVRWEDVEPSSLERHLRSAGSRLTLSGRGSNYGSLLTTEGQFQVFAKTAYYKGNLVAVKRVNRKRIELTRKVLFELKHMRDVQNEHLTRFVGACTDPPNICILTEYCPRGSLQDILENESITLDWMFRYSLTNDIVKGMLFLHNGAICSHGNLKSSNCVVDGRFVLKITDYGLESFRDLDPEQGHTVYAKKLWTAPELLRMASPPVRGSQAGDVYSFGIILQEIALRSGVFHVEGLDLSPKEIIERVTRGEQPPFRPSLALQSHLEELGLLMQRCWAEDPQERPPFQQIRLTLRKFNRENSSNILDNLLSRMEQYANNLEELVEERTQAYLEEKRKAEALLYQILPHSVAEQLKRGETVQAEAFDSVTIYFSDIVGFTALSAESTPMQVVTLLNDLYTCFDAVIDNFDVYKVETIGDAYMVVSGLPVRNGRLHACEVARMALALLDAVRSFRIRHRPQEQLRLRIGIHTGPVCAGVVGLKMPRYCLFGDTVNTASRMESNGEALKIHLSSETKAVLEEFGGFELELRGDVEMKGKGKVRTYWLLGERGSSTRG
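HEK293 cells stably expressing human Npr1 and cGMP GloSensor pGS-40F, loaded 2 h with 2% GloSensor reagent, given compound 30 min at room temperature. Luminescence read before and 20 min after 0.1 nM hNppA.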
3T3 cytotox: NIH 3T3 cell cytotoxicity; NIH 3T3 viability, CellTiter-Glo ATP luminescence, 48-72 h; 94,000 compounds, 4.3% hits; Potency, µM (highest dose often 96.7 µM), for the others: at the top dose activity change, negative = cytotoxicity, hits mostly inhibitors; AID 1345082; also: nearly all actives have a fitted effect of over 55% in size
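Luminescent ATP readout (CellTiter-Glo, 10 min RT) after 48 or 72 hr compound exposure of NIH 3T3 cells seeded at 400 cells/well in 1536-well format; quantitative HTS.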
HEK293 tox: kills HEK 293 cells | HEK 293 viability, ATP luminescence (CellTiter-Glo), 48-72 h | Potency, µM (titrated, usually from 115 µM), for inactives: at the highest dose activity change, negative = cytotoxicity, hits mostly inhibitors | 94,000 compounds, 6.6% hits; also: nearly all actives have a fitted effect of over 60% in size
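Read-out: CellTiter-Glo ATP luminescence. Cells: HEK 293, 250 cells/well. Exposure: 48 or 72 hr, 37 degree Celsius.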
Luciferase inh: inhibitors of firefly (Photinus pyralis) luciferase; purified P. pyralis luciferase, luminescence, biochemical; 76,000 compounds, 2.5% hits; P08659; Potency, µM (series often up to 115 µM), most hits filed as inhibitors; also: nearly all actives have a fitted effect of over 65% in size
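Purified 10nM P. pyralis luciferase with 10uM D-luciferin and 10uM ATP in 50mM Tris acetate pH 7.5, 10mM Mg acetate, 0.01% Tween-20, 0.05% BSA. qHTS titration; luminescence read by CCD imager.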
Starred values were filed as active, the others as inactive; i = inactive; ? = inconclusive; · = no result given; [ ] = remark or other dose. Shown are actives, neighbours in structure and some others; about 11% of the full set was active somewhere. Unless noted, calls follow the shape of the dose curve; as a rule, active = well fitted curve in the direction sought with a large enough effect; inconclusive = small, poorly fitted or top-dose-only effect, or another doubt; inactive = no such curve, though single readings can be large; an effect the other way counts as inactive or inconclusive. % is scaled to controls: 0 for no effect and ±100 for the full control effect; potency is read from the fitted curve at half-maximal effect.

SMILES	NPR1 antag	3T3 cytotox	HEK293 tox	Luciferase inh
O=C(c1cccc(F)c1)N1CCC(c2n[nH]c(=O)n2-c2ccccc2)CC1	0%	-2%	10%	i
COc1ccc(CN2Cc3[nH]cnc3C[C@H]2c2nc(-c3ccc(C(F)(F)F)cc3)no2)cc1	-24%	?	?	40µM*
Cn1ccc(NC(=O)c2ccc3c(c2)NC(C)(COc2ccccc2)CO3)n1 (stereo unspecified)	?	?	100µM*	?
c1ccc(-c2cc3c(cn2)CN(Cc2ccc4[nH]ccc4c2)CCN3)cc1	-5%[70.6 µM]	25µM*	50µM*	56µM*
CCCCOC(=O)N1CCC2(CC1)[C@@H](C(=O)OCC)[C@@H](O)C(=O)N2C	·	?	-16%	·
Cc1cc2cc(-c3c(C)noc3C)nc(N3CCCC3)c2o1	4%[70.6 µM]	?	?	i
O=C(c1ccc(Cl)nc1)N1CCCC(C(=O)N2CCC(c3nc4ccncc4[nH]3)CC2)C1 (stereo unspecified)	·	-8%	0%	·
Cc1noc(C)c1[S+](=O)([O-])N1CCc2nc(-c3ccccc3)nc(-c3ccc(Cl)cc3)c2C1	·	i	-6%	·
CNC(=O)[C@@H]1CN2CCN(C(=O)CC3CCCC3)C[C@@H]2[C@H]1c1ccccc1	·	?	-21%	·
CN(C)C(=O)CCc1ccc(CC2CCN(C(=O)CCC3CCCC3)CC2)cc1	·	?	25µM*	·
CC(C)(C)NC(=O)C[C@@H]1CCNC[C@@H]1Cc1cc(CC2CCCCC2)on1	7%[70.6 µM]	35µM*	45µM*	i
c1ccc2c(c1)COC1(CCNC1)CN2CC1CCCCC1 (stereo unspecified)	·	32µM*	79µM*	·
CC(C)(C)NC(=O)N1C[C@@H](Oc2ccccc2)C[C@H]1C(=O)N1CCOCC1	·	-5%	i	·
COc1ccc(-c2noc([C@@H]3C[C@H](NS(=O)(=O)c4ccc(OC)cc4)CN3C)n2)cc1	?	?	40µM*	22µM*
Cc1cc(F)ccc1OC1CN(Cc2ccccc2)C1	0%[70.6 µM]	89µM*	?	i
O=C(COc1ccc(-c2nnc3n2CCCC3)cc1)Nc1ccc(Cl)cc1	1%	-5%	-22%	i
COc1ccccc1Nc1ccnc(N2CCN(C(C)=O)CC2)n1	·	-25%[138 µM]	5%[172 µM]	·
CC(=O)Nc1ccc(C(=O)N2CCCN(c3cc(-c4ccc(Cl)cc4)[nH]n3)CC2)cc1	-29%	-24%	?	i
O=C(NCc1ccccn1)C1CCN(C(=O)c2ncn3c2COC(c2ccc(F)cc2)C3)CC1 (stereo unspecified)	-4%	-3%	4%	35µM*
COc1ccc(S(=O)(=O)N[C@H]2C[C@@H](c3nc(-c4ccc(C)cc4)no3)N(C)C2)cc1	?	?	79µM*	25µM*
COc1ccc(NC(=O)N2Cc3[nH]cnc3C[C@H]2c2nc(-c3ccc(F)c(Cl)c3)no2)cc1	?	32µM*	?	?
CN(CC1CCOC1)C(=O)Nc1ccc(Br)cc1 (stereo unspecified)	1%	i	0%	i
COc1ccc(CNC(=O)C2CCCCN2Cc2ccc(-c3ccsc3)cc2)cc1OC (stereo unspecified)	·	?	40µM*	·
C=CCN1C[C@H]2COc3ccccc3[C@H]2N(C(=O)OCCCC)CCC1=O	·	?	-29%	·
CC(=O)NCc1nnc2n1C(C(=O)NCc1ccc(F)cc1)CC2 (stereo unspecified)	·	-12%[138 µM]	-24%[172 µM]	·
SMILES	NPR1 antag	3T3 cytotox	HEK293 tox	Luciferase inh
CN(C)c1cc(=O)c2ccnc(-c3ccc(O)c(F)c3)c2o1	-2%[70.6 µM]	32µM*	0%[172 µM]	i
O=C(C1CCCN1C(=O)NC1CCCC1)N1CCC(N2Cc3cccn3C2=O)CC1 (stereo unspecified)	·	-4%	i	·
COc1c(C)cnc(Cn2c(-c3ccccc3)nc(C)c(CCO)c2=O)c1C	1%	45µM*	?	i
Cc1ccc(-c2nnc3ccc(N(C)CCN(C)C)nn23)nc1	1%[70.6 µM]	?	-1%[172 µM]	i
CN1Cc2ccc(Nc3ccccc3)nc2C(C)(C(=O)NCc2ccc3c(c2)OCO3)C1 (stereo unspecified)	-15%[70.6 µM]	50µM*	79µM*	i
CN(Cc1cccnc1)C1CN(C(=O)c2cnn(C)c2)C1	-4%	4%	0%	28µM*
CC(C)NC(=O)c1cc(-c2ccc(F)cc2)nc2c1cnn2C	·	?	79µM*	·
O=C(NCCc1ccccc1)Nc1cnc2c(c1)CCC2	·	-12%	i	·
O=C(c1cccc(F)c1)N1CCC2(CC1)NC(=O)N(c1ccccc1Cl)N2	-7%	?	?	i
O=C1CC(c2ccccc2)N(C(=O)CNC(=O)c2n[nH]c3ccccc23)CCCCCN1 (stereo unspecified)	1%	-7%	-6%	25µM*
O=C(NCc1ccc(Cl)cc1)c1ccc2nnc(-c3cc(C(F)(F)F)cc(C(F)(F)F)c3)n2c1	·	?	14µM*	·
CNC(=O)CN1CCCC(N2CCN(c3ccccc3F)CC2)C1 (stereo unspecified)	3%	-20%	-10%	i
Cc1ccc(CN2CCCC(c3nc(-c4cccnc4)no3)CCNC(=O)CC2)s1 (stereo unspecified)	-3%	?	89µM*	i
O=C(NC1CCCCC1)c1ccc2nnc(-c3cc(C(F)(F)F)cc(C(F)(F)F)c3)n2c1	·	32µM*	35µM*	·
COCCCNC(=O)[C@@H]1Cc2cn(Cc3nccn3C)c3cccc(c23)[C@H](CC(C)C)N1	-3%[70.6 µM]	-41%[174 µM]	?	i
CC(C)n1ccnc1CN1CCc2onc(-c3ccc(Cl)cc3)c2C1	-23%	?	?	i
O=C(NCc1ccccc1)c1ccc2nnc(-c3ccoc3)n2c1	·	?	-8%[172 µM]	·
CN1CCCN(S(=O)(=O)c2ccc(C(F)(F)F)cc2)c2ccccc21	-3%	?	40µM*	i
O=c1cc2c(nn1Cc1ccc(OC(F)(F)F)cc1)CCCCC2	-21%	?	45µM*	i
Oc1ccc(CCC2CCCCN2Cc2nc(Cc3cccc(F)c3)no2)cc1 (stereo unspecified)	-7%	?	22µM*	i
COc1ccc(C(=O)N2CCC3(CC2)Cc2ccccc2NC3=O)cc1	-9%	35µM*	22µM*	i
COc1ccc(F)cc1-c1ccc(CN2CCC(NC(=O)c3ccccn3)C2)cc1 (stereo unspecified)	·	45µM*	?	·
Cc1c(F)cccc1NC(=O)N1CCCC(Cn2c(C)nc3cccnc32)C1 (stereo unspecified)	-13%	?	?	i
CN(C)C(=O)c1nc(-c2ccccc2)c2ccccn12	-1%[70.6 µM]	?	?	i
c1ccc2c(c1)CC(N1CCC(CN(CCCn3cccn3)CC3CCCO3)CC1)C2 (stereo unspecified)	-2%	-23%	?	i
Cc1ccc(NC(=O)c2nc3sccn3c2-c2ccncc2)cc1	·	?	112µM*	·
Cc1ccc(-c2cccc(CN3CCCC(NC(=O)c4ccccc4)C3)c2)cc1Cl (stereo unspecified)	·	-24%	-23%	·
